According to PubChem BioAssay AID1851 (National Center for Advancing Translational Sciences (NCATS), 2009):
Hit rate of the full screen: of about 16,000 compounds, about 4,000 (25%) were called active. Inconclusive results (about 26%) are left out. A selection follows. Unmarked numbers belong to inactive results. The call rests on the fitted dose curve; in most records, active means well fitted curve in the direction sought with a large enough effect; inconclusive means small, poorly fitted or top-dose-only effect, or effect the other way; inactive means no such curve, though single readings can be large or run the other way.

Molecular target: Cytochrome P450 2C9 (Homo sapiens) (UniProt P11712)
Sequence (P11712 whole entry, looked up): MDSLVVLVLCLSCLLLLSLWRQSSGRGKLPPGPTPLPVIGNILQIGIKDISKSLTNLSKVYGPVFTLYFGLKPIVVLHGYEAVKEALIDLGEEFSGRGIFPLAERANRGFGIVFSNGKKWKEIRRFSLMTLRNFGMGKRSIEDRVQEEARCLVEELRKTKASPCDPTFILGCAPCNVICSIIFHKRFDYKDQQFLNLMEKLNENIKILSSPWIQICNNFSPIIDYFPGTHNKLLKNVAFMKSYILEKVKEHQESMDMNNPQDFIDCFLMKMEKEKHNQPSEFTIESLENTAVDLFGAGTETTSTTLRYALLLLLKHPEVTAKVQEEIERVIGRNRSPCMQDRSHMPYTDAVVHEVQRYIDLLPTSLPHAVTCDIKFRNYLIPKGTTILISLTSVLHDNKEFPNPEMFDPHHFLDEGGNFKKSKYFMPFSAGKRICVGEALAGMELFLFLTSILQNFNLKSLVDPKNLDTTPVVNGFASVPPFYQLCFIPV
Experiment: Cytochrome panel assay with activity outcomes
Conditions: recombinant CYP, pro-luciferin dealkylation, luminescence, p450-cyp2c9; series mostly up to 57.1 µM; activity, negative = inhibition: at the top concentration
On the % scale 0 is the no-effect control and ±100 the full control effect.

SMILES	activity, negative = inhibition	AC50
CC1CCN(c2cc(N3CCC(C)CC3)c([N+](=O)[O-])cc2/C=C(\C#N)c2nn(-c3ccccc3)c(N)c2C#N)CC1		224 nM (active)
Cc1cc2c(c(=O)o1)[C@H](O)[C@H]1O[C@@H]1C2=O	10.8% [at 11.4 µM]	
C[C@@H]1NC(=O)C/C=C\[C@@H](C)[C@@H]2C=C[C@H](O)[C@@H](COC(=O)[C@H](C)NC(=O)C/C=C\[C@@H](C)[C@@H]3C=C[C@H](O)[C@@H](COC1=O)O3)O2	5.32% [at 11.4 µM]	
CCNc1ncc2nc(-c3ccc(F)cc3)c(=O)n(-c3ccc(OC)cc3)c2n1	-4.2%	
Cc1cc(C)c(NC(=O)C(C)Sc2nnc(-c3ccco3)n2-c2ccccc2)c(C)c1 (stereo not given)		10000 nM (active)
Cc1cc(CNC(=O)[C@H]2C[C@@H]2[C@H](NP(=O)(c2ccccc2)c2ccccc2)c2ccccc2)nn1C	-22.9%	
COc1ccc(-c2nc3cnc(Nc4ccccc4)nc3n(CCC#N)c2=O)cc1	7.37%	
CC(C)c1cc(CN(C)C)c(O)c(C(C)(C)C)c1	1.03% [at 11.4 µM]	
CC(C)(Sc1ccc(CCN(CCCCC2CCCCC2)C(=O)NC2CCCCC2)cc1)C(=O)O	-9.97%	
COc1ccc(N2CCN(C(=S)Nc3cc(C)ccc3C)CC2)cc1	-18%	
Oc1ccccc1CNCc1ccccc1O	-4.69% [at 11.4 µM]	
CCN(CC)C(=O)CSc1nnc(CNc2ccc(F)cc2)o1	-13.6%	
NCCSCCc1ccccc1	-27.8% [at 11.4 µM]	
CN(Cc1ccco1)C(=O)C1CCC(=O)N1Cc1ccc(F)cc1 (stereo not given)	-48.2%	
Cn1c(=O)cc(OCCCC(=O)N2CCN(c3ccccc3)CC2)c2ccccc21		2510 nM (active)
COc1ccccc1-c1cc(Nc2ccn[nH]2)ncn1	-3.07% [at 2.29 µM]	
CCOc1c2ccc(C(=O)NCCCCc3ccccc3)cc2nn1CC		11200 nM (active)
CC[C@H]1CN(C)[C@H]2Cc3c([nH]c4ccccc34)C(=O)C[C@H]1[C@H]2C(=O)OC	-5.96% [at 11.4 µM]	
O=C(Nc1cccc(F)c1)N1CCCC2(CCN(C(=O)c3ccncc3)CC2)C1		79.4 nM (active)
COc1ccc(/C(C)=N/NC(=O)c2ccc(N(C)C)cc2)cc1	-59.1%	
Cc1cccc(CNc2ncncc2-c2cccc(C#N)c2)c1	-7.76% [at 2.29 µM]	
O=C1c2c(O)cc(O)cc2O[C@@H](c2ccc(O)c(O)c2)[C@H]1O	-23.7%	
O=[N+]([O-])c1cccc2c(Br)[nH]nc12	28.7%	
O=c1n(-c2ccccc2)c(=O)n2n1CC[C@H]1/C(=N\OCc3ccccc3)[C@H]3O[C@@H]3[C@@H](O)[C@@H]12	25.1% [at 11.4 µM]	
C/C(=N\N=C(c1ccccc1)c1ccccc1)c1cccs1		708 nM (active)
FC(F)(F)c1ccccc1-c1nc(NCc2cccnc2)c2ccccc2n1	-20.3% [at 2.29 µM]	
CC(=O)Nc1ccc(N2C(=O)CSC2c2c(F)cccc2Cl)cc1 (stereo not given)		10000 nM (active)
Cc1c(C2CCN(CCc3ccccc3)CC2)noc1-c1ccc(Cl)cc1	-12.1%	
O=C(c1cccc(F)c1)N1CCC2(CCCN(Cc3ccncc3)C2)CC1		631 nM (active)
O=C(O)c1cccnc1SCC(=O)N1CCCCCC1	-1.58%	
